Test results: ChEMBL document CHEMBL4513216, “Probing the Open Global Health Chemical Diversity Library for Multistage-Active Starting Points for Next-Generation Antimalarials” (ACS Infect Dis, 2020)
The campaign covered roughly 69,000 compounds. About 8,600 (12%) showed an effect of 50% or more. This is one part of a sample in which strong results are shown more often than they occur.

tested on: Plasmodium berghei; test: Screen against P. berghei liver stage (PbLuc), transformed with Luciferase, at 10uM; assay type: functional, HepG2; details: tested at 10 uM

| Structure (SMILES) | INHIBITION |
| --- | --- |
| CC(C)C1=NOC2(CCN(C(=O)C3CCCC3)CC2)C1 | 20.9% |
| CC(C)(C)c1nc(CNc2cc3c(cc2Cl)NC(=O)CO3)no1 | 5.91% |
| N#Cc1ccc(C(=O)N2CCC(Oc3ccc(C#N)cn3)CC2)cc1 | 32.2% |
| Cc1ccc(N2CC3(COCCN(Cc4ccccn4)C3)OCC2=O)s1 (centres undefined) | 60.1% |
| CS(=O)(=O)NCc1noc2c1CN(C(=O)C1CCC1)CC2 | 18.6% |
| COCC(=O)NCC[C@H]1CC(C)(C)Oc2ccccc21 | 57.5% |
| Cc1nc(CN2C(=O)CC[C@@H]3[C@H]2CCN3C(=O)C2CCCO2)cs1 (some centres undefined) | 15.4% |
| CCN(CC)S(=O)(=O)NCCc1cc(C)ccc1OC | -12.9% |
| COc1cc(OC)cc(C2(O)CCN(Cc3ncc(C)o3)CC2)c1 | 50.9% |
| NC(=O)C1CCN(C(=O)NCc2ccccc2-n2cccn2)CC1 | 44.1% |
| CC(C)OC(=O)NCc1ccc(NCc2cnn(C(C)(C)C)c2)cc1 | 18.9% |
| O=C(NCCCc1ccco1)c1cnc(N2CCOCC2)nc1 | -18.8% |
| CCO[C@@H]1CC[C@H]2[C@H]1OCCN2S(=O)(=O)C1CC1 | 2.59% |
| CN(C)CCn1c([C@@H]2CCCO2)cc2cccnc21 | 26.8% |
| CN(C)C(=O)N1CCN(c2ccc3ccc(C(=O)NC4CC4)cn23)CC1 | -14.7% |
| Cc1c(CN2CCc3[nH]cnc3C2C2CC2)[nH]c2ccc(F)cc12 (centres undefined) | 65.7% |
| CCn1cc(CN2CCCN(C(=O)c3sccc3OC)CC2)cn1 | -34% |
| CC(CCN1CCOCC1)NC(=O)c1cccc(C(F)(F)F)c1F (centres undefined) | 35% |
| Cc1nccn1-c1ccc(CNS(=O)(=O)N2CCC(C)CC2)cn1 | 76% |
| Cc1cc(C(=O)NCC(C)N2CCc3ccccc32)no1 (centres undefined) | 21.8% |
| Cc1ncsc1CNCC(C)c1nc2ccccc2o1 (centres undefined) | 50% |
| Cc1cc(N(C)Cc2cc(C(C)(C)C)n[nH]2)nc(-c2cccnc2)n1 | 76.5% |

| Structure (SMILES) | INHIBITION |
| --- | --- |
| COc1ccccc1C(C)CNC(=O)c1c(C)nn(C)c1OC (centres undefined) | 0.705% |
| CC(NC(=O)NCCn1ccnc1)c1nncn1C (centres undefined) | 39.3% |
| CN1CCc2nc(C3CCCN(S(=O)(=O)N4CCCC4)C3)ncc2C1 (centres undefined) | 23.325% |
| c1cncc(-c2ncnc3c2CCN(Cc2ccsc2)CC3)c1 | 3.58% |
| O=C(COc1ccc(-n2cccn2)nn1)NC1CCCCC1 | -10.6% |
| OCC1N(Cc2ccco2)C2CCC1(O)CC2 (centres undefined) | 32.8% |
| CN(C)S(=O)(=O)CCNc1ncc2c(n1)CCN2c1ccccc1 | -26.9% |
| Cc1cccc(N2CCN(C(=O)CNCCn3cccn3)CC2)c1 | -76.5% |
| CN1CCN(C2CCN(CCCOc3ccc(F)cc3)CC2)C1=O | 47% |
| CN(Cc1ccncc1)C1COC2(CCN(c3ncc(F)cn3)CC2)C1 (centres undefined) | 37.8% |
| Cc1cc2n(n1)CC(CNCc1ccc(-n3cccn3)cc1)CN2 (centres undefined) | 6.35% |
| O=C(C1CCCC1)N1CCC(c2ncc3c(n2)CCNC3)C1 (centres undefined) | -32.2% |
| Cc1ccc(C(=O)N2CCN3C[C@H](Oc4cccnc4)C[C@H]3C2)cn1 | 39.3% |
| Cc1ccc(O[C@@H]2C[C@H]3CN(Cc4nccn4C)CCN3C2)cc1 | -15.7% |
| O=C(CC1CCCO1)N1CCCN(c2cccnn2)CC1 (centres undefined) | 7.12% |
| CN(C)C(=O)CN1CCC2(CCCN(Cc3ccsc3)C2)C1=O (centres undefined) | 18.6% |
| CC(C)(CCS(C)(=O)=O)CNC(=O)NC1CCCC1(C)C (centres undefined) | -21.9% |
| O=C(c1ccc(O)nc1)N1CCC(Nc2cccnn2)CC1 | 29.4% |
| COCCN1CCC2(CC1)CN(C(=O)c1ccco1)CCO2 | 51.9% |
| Cc1ccc(OCC(=O)N2C[C@@H]3CN(C)CCO[C@@H]3C2)cc1 | 37.9% |
| Cc1ncc(CN2CCc3c(nc(-c4ccccn4)[nH]c3=O)C2)n1C | 31.6% |
| CS(=O)(=O)NCC1CCCN(C(=O)c2ccco2)C1 (centres undefined) | -14.6% |

| Structure (SMILES) | INHIBITION |
| --- | --- |
| CN(C(=O)CCc1ccsc1)S(C)(=O)=O | 37.4% |
| CNc1nc2c(s1)C(c1c(F)cccc1Cl)CC(=O)N2 (centres undefined) | 3.95% |
| CCCN1CCC2(CC1)COc1ccccc1S(=O)(=O)N(CC1CC1)C2 | -17.1% |
| CCN(C1CCN(Cc2ncc(C(C)(C)C)o2)CC1)S(C)(=O)=O | 50.8% |
| CCc1nccn1C1CCCN(C(=O)c2cncnc2C)C1 (centres undefined) | 21.6% |
| CCNc1ncc(C(=O)N(C)CCc2nc3cc(Cl)ccc3[nH]2)cn1 | 41.5% |
| COCC(=O)N1CCC2(CC1)CC(COC)N(c1ncccn1)C2 (centres undefined) | -6.23% |
| Cc1nc(C2CCCN(C(=O)Cn3ccccc3=O)C2)sc1C (centres undefined) | 25.6% |
| Cn1c(NCC(O)c2ccc(F)cc2)c(C#N)c(=O)n(C)c1=O (centres undefined) | -60.8% |
| COC1CCCN(C(=O)NCC(F)F)C1 (centres undefined) | 26.4% |
| CC(C)Oc1cccc(F)c1C(C(=O)O)N1CCCC1 (centres undefined) | -41.4% |
| O=C(N[C@@H]1CCC[C@@H](N2CCOCC2)[C@@H]1O)c1cnn2cccnc12 | -32.2% |
| Cc1nc2ccc(C(=O)N(CCC#N)CCC#N)cc2nc1C | -37.4% |
| c1cc2cc[nH]c2c(CC2CN(Cc3cscn3)C2)n1 | 53.6% |
| CN(Cc1nccn1CC(F)(F)F)C(=O)c1cccc(N(C)C)c1 | -15.7% |
| CN(C)C(=O)CN1C(=O)CO[C@@H]2CN(c3ccccn3)C[C@H]21 | 21.7% |
| Cc1nc(CCCNC(=O)[C@H]2CNC[C@@H](C(=O)N3CCCC3)C2)sc1C | 6.72% |
| COc1ccc(C(=O)NCC2CCCN(C3CCOCC3)C2)c(O)c1 (centres undefined) | 57.4% |
| CC(C)CC(=O)NS(=O)(=O)c1ccc2c(c1)OCCCO2 | -7.81% |
| CN(Cc1cccs1)c1nc2c(cnn2C(C)(C)C)c(=O)[nH]1 | 53.5% |
| O=C(c1ccsc1)N1CCO[C@@H]2CN(Cc3ccco3)CC[C@@H]2C1 | 44.8% |
| CC(C)(C)c1nc(CN(Cc2cccnc2)C2CN3CCC2CC3)no1 (centres undefined) | 54.8% |

| Structure (SMILES) | INHIBITION |
| --- | --- |
| COc1c(C)cnc(CN2CCn3c(C)nnc3C2)c1C | -7.53% |
| COCCN1C[C@@H]2[C@@H](OC)CCN(Cc3ccco3)[C@@H]2C1 | 22.2% |
| CN(C)S(=O)(=O)N1CCN(Cc2ccnc(N3CCCC3)n2)CC1 | 7.52% |
| Cc1ncc2c(n1)CN(C(C(N)=O)c1ccccc1)CC2 (centres undefined) | -40.4% |
| CCC(C)CN1CCC(n2cc(C3CCCC3)nn2)CC1 (centres undefined) | 16.9% |
| CCN(C)C[C@@H]1CN(S(=O)(=O)c2ccc(C#N)cc2)C[C@@H]1CO | 58.6% |
| COc1ccc(CNCc2ccnc(N3CCCCC3)c2)cc1OC | 37.2% |
| O=C(NC1CCNCC1)C1(N2CCCCC2)Cc2ccccc2C1 | 26.9% |
| CNC(=O)CCc1cc(C)nc(C2CCN(c3cnccn3)CC2)c1 | 34.65% |
| CN1CC=C(c2noc(CCC(=O)N3CCc4ccccc43)n2)CC1 | 32.5% |
| O=C1COc2c(cccc2C(=O)N2CCCC(n3cccn3)C2)N1 (centres undefined) | -4.94% |
| c1cnn(CC2CCCCN2Cc2nc(-c3ccsc3)no2)c1 (centres undefined) | 0.914% |
| Cc1[nH]nc(CCC(=O)NCC2CCN(C3CCCCC3)C2)c1C (centres undefined) | -57.5% |
| Cc1c(C)n2c(SCC(=O)N3CCC(C)CC3)nnc2[nH]c1=O | -5.1% |
| Cc1noc(C)c1CN(C)C(=O)c1ccc(O)nc1 | 25.1% |
| N#Cc1ccc(CN2CCN(c3cncc(Cl)n3)CC2=O)cc1 | -5.33% |
| Cn1nc(C2CNCCO2)cc1CCOc1ccc(Cl)cc1 (centres undefined) | 16.5% |
| Cc1cc(C)cc(NCCC(=O)NC2CCN(C(=O)C3CC3)CC2)c1 | -18.3% |
| Cc1nn(CC(=O)N2CCC3(CN(C)C(=O)O3)C2)c(=O)c2ccccc12 (centres undefined) | 15.4% |
| COCCC(=O)N1CCOCC(Cc2ccc3c(ccn3C)c2)C1 (centres undefined) | 17.475% |
| CN(C)C(=O)C1CCN(C2CCN(CC3CC3)CC2)CC1 | 37.5% |
| O=C(c1ccc(Cl)s1)N1CCC2(CNS(=O)(=O)c3cnccc3O2)C1 (centres undefined) | 21.7% |

| Structure (SMILES) | INHIBITION |
| --- | --- |
| O=C(NN1CCCc2ccccc21)c1c[nH]c(=O)[nH]1 | 32.3% |
| CCNC(=O)N1CCC(NC(=O)NCCc2cc(F)cc(F)c2)C1 (centres undefined) | 57.3% |
| COc1ccccc1C(N)CC(C)C (centres undefined) | 48.3% |
| Cc1ccc(N2CCCC(Nc3nn4cc(C)nc4s3)C2)nn1 (centres undefined) | -17.7% |
| CN(C)CCNC(=O)CCC1CCN(C(=O)c2ccc(Cl)cc2O)CC1 | 50.4% |
| CN(C)C(=O)NC1COC2(CCN(Cc3ccc(Cl)c(F)c3)CC2)C1 (centres undefined) | 39.2% |
| CCCn1cc(NC(=O)c2ccncc2)ccc1=O | 50.8% |
| CC(C)c1ccc(CNC(C)c2ccc(S(=O)(=O)N(C)C)cc2)cc1 (centres undefined) | 52.3% |
| COc1ncc(-c2cc(NC3CCCC3)nc3[nH]ccc23)c(OC)n1 | 66.7% |
| CCNC(=O)c1cnc(Sc2nccn2C)c(Cl)c1 | 62.8% |
| Cc1nnc(C2CCN(C(=O)c3ccc4[nH]ccc4c3)CC2)s1 | -5.64% |
| O=C1O[C@@H]2CN(Cc3cc4ccccc4s3)C[C@@H]2N1Cc1ccccn1 | 36.5% |
| Cn1cc(CN2CCC[C@]3(C[C@H](Oc4ncccc4F)CO3)C2)cn1 | 31.5% |
| Cn1cc(C(=O)N2CCN(Cc3ccsc3)CC2)cn1 | -2.825% |
| CCO[C@@H]1CO[C@@]2(CCN(Cc3ccc4c(c3)OCO4)C2)C1 | 18.6% |
| Cc1ccc(S(=O)(=O)Nc2ccc(-n3cccc3C(=O)O)c(C)c2)s1 | -3.16% |
| COCCC1(C(=O)O)CCCN(Cc2ccccc2OCCO)C1 (centres undefined) | 3.48% |
| CC(C)CN1CC(c2nc(-c3ccc(F)cc3)c[nH]2)CC1=O (centres undefined) | 27.5% |
| CCCN(Cc1cnn(C)c1)S(=O)(=O)c1cccc(F)c1C#N | -43.6% |
| Cc1ccc2cc(C(=O)N3CCC(O)(C(F)(F)F)CC3)ccc2n1 | 51.7% |
| COc1ccccc1OC1CN(C(=O)Cc2c(C)nc(N)nc2C)C1 | 1.71% |
